# Hits are enriched below; roughly 5.9% of the tested compounds scored in any of these assays.
# TrxR1 substrate: rat thioredoxin reductase 1 substrate activity. purified TrxR1 substrate turnover, NADPH consumption readout. Potency, µM (series often up to 114 µM), for the others: top-dose activity change, negative = substrate turnover. hit rate 0.01% among 390,000; note: potency is the fitted concentration of half-maximal effect; nearly all actives have a fitted effect of over 50% in size
#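 Rat TrxR1, dispensed at 90 nM, was prereduced with 400 uM NADPH (final) for 5 min at ~22 deg C, then incubated with compound 15 min before 400 uM selenite. A first-read NADPH fluorescence drop versus no-compound background flagged substrates.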
# rTrxR1 inhibitor: inhibitors of rat thioredoxin reductase 1; Potency, µM (highest dose often 114 µM), for the others: at the top dose activity change, negative = inhibition, hits mostly inhibitors; hit rate 1% among 390,000; AID 588453; recombinant rTrxR1, NADPH fluorescence consumption, selenite substrate; O89049; note: potency is the fitted concentration of half-maximal effect; nearly all actives have a fitted effect of over 65% in size
#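 Rat TrxR1 (90 nM in the dispensed reagent) was pre-reduced with 400 uM NADPH for 5 min at room temperature, then incubated with compound for 15 min. After 400 uM selenite was added, NADPH fluorescence (Ex 340/Em 450 nm) was followed for 8 min.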
# FBPA coupling cs: coupling enzyme interference in Giardia aldolase counter-screen; hit rate 0.67% among 290,000; coupling enzyme system counterscreen, AmpLite Red fluorescence; activity change, negative = inhibition, % at 58.2 µM, hits read low; in the data active = activity change below about -30%
#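 Counterscreen lacking aldolase: glyceraldehyde-3-phosphate coupling-enzyme reagent preincubated 10 min at RT with compound (at 57.5 uM final), then substrate/coupling system with AmpLite Red added; fluorescence read at 525/598 nm after 20 min RT.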
# RORgamma inh: ROR gamma (mouse) transcription inhibition. Drosophila S2 Gal4-RORgamma UAS-luciferase reporter, 20 h. Potency, µM (highest dose often 53.6 µM), for inactives: at the top dose activity change, negative = inhibition, hits mostly inhibitors. hit rate 5.4% among 310,000; note: potency is the fitted concentration of half-maximal effect; nearly all actives have a fitted effect of over 60% in size
#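 Drosophila Schneider cells stably carrying a metallothionein-driven Gal4 DBD–ROR gamma fusion and a UAS-Photinus luciferase reporter were exposed to compound for 1 hr, then induced with copper sulfate (700 uM final) for 20 hr at ambient temperature before luminescence reading.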
# Gal4-VP16 FLuc: Gal4-VP16 reporter inhibition counter-screen; Drosophila S2 Gal4-VP16 UAS-luciferase, luminescence, 20 h; Potency, µM (highest dose often 53.6 µM), without a hit: at the top dose activity, negative = inhibition, hits mostly inhibitors; hit rate 3.5% among 310,000; AID 2546;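 note: Gal4-VP16 expression switched on by copper sulfate through the metallothionein promoter; potency is the fitted concentration of half-maximal effect; nearly all actives have a fitted effect of over 50% in size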
# GALK inhibitor: inhibitors of human galactokinase; Purified GALK, Kinase-Glo residual ATP luminescence; Potency, µM (highest dose often 57.5 µM), without a hit: at the top dose activity change, negative = inhibition, actives largely listed as inhibitors; hit rate 0.007% among 270,000; AID 1868; note: potency is the fitted concentration of half-maximal effect
# Target sequence (P51570 whole entry, looked up): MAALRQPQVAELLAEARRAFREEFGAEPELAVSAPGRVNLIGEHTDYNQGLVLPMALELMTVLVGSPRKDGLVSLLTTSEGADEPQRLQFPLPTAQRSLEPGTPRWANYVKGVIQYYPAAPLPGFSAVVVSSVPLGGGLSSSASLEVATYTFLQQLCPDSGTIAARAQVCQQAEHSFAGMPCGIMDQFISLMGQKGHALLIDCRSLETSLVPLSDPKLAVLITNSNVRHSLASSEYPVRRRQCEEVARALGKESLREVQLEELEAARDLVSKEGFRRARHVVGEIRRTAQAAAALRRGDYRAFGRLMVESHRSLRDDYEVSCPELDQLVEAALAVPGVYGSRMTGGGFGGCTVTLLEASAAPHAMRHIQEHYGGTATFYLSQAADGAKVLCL
#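 Human GALK (5 nM) with 35 uM ATP and 100 uM galactose in 20 mM HEPES pH 8.0, 5 mM MgCl2, 60 mM NaCl, 1 mM DTT, 0.01% BSA. After 1 h at room temperature, leftover ATP was read by Kinase-Glo Plus luminescence.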
# Numbers without * were called inactive; i = inactive; ? = inconclusive; nt = no result given; [ ] = remark or other dose. Unless noted, calls come from the whole dose curve; as a rule, active = well fitted curve in the direction sought with a large enough effect; inconclusive = small, poorly fitted or top-dose-only effect, or another doubt; inactive = no such curve, though single readings can be large; an effect the other way counts as inactive or inconclusive. % is set by controls: 0 for no effect and ±100 for the full control effect.
SMILES,TrxR1 substrate,rTrxR1 inhibitor,FBPA coupling cs,RORgamma inh,Gal4-VP16 FLuc,GALK inhibitor
COc1ccccc1NC(=S)NCc1ccc2c(c1)OCO2,-13%,-21%,0,18µM*,?,-2%
CCOC(=O)N1CCN(C(=O)/C(=C/c2ccc(F)cc2)NC(=O)c2ccccc2)CC1,-7%,-17%,6,nt,nt,-3%
Nc1nc(-c2ccccn2)nc(N)c1Cc1ccccc1F,-8%[57.1 µM],-10%[57.1 µM],-4,6.3µM*,1%,1%
CC1=CC(C)(C)N(C(=O)CSc2ncn[nH]2)c2ccc(C)cc21,-2%,-8%,1,-16%,1%,-5%
S=c1[nH]nc(-c2ccccc2Cl)n1Cc1ccccc1,6%[57.1 µM],4%[57.1 µM],1,2.8µM*,?,-4%
Cc1cccc(NC(=O)CSc2nnc(-c3ccccc3C)o2)c1,2%,9%,0,5µM*,1%,-2%
CC1=C(c2ccc(NN=C(C#N)C#N)cc2)NNC(=O)C1,nt,nt,nt,22µM*,?,nt
O=c1[nH]c2ccc(Cl)cc2c(=O)n1Cc1ccco1,9%[57.1 µM],20%[57.1 µM],3,?,?,0%
Cc1cccn2cc(-c3ccc(Cl)cc3)nc12,12%,4%,-9,5.6µM*,?,2%
Oc1ccc(/C=N/Nc2ccc(Cl)nn2)c(O)c1O,-5%,-25%[57.1 µM],-38*,-25%,-3%,-2%
Cc1[nH]n(-c2ccccc2)c(=O)c1N=Nc1ccc(C(=O)O)cc1,-13%,-3%,8,31%,15%,1%
O=C(c1ccc(Cn2c(=S)[nH]c3ccccc3c2=O)cc1)N1CCN(c2ccccn2)CC1,0%,14%,-1,11µM*,?,1%
CC1CC(C)(C)NC(=S)N1CCCC(=O)Nc1ccccc1F (stereo not drawn),7%,4%[57.1 µM],1,18µM*,-12%,-8%
O=C(NCC1CCCO1)C(=O)N/N=C/c1ccc(O)c(Cl)c1 (stereo not drawn),-16%,-8%,0,-19%,4%,1%
O=C(O)c1c(C(=O)O)c2ccccc2[nH]c1=O,nt,nt,-33*,13%,-6%,nt
Cc1ccc(C(=O)Nc2ncc(C)s2)s1,-1%,5%,-13,7.1µM*,?,-2%
O=C(O)CCCN1C(=O)/C(=C/C=C/c2ccco2)SC1=S,-23%,35µM*,3,3%,?,5%
O=C(Nc1ccc(Oc2ccc3ccccc3c2)cc1)c1ccco1,-9%,21%[57.1 µM],-6,-95%,10µM*,0%
COc1ccc2nc(/N=C\N(C)C)sc2c1,0%,13%,-2,-4%,-6%,-1%
COc1ccc(CCNC(=S)Nc2ccc(C(C)C)cc2)cc1,-7%,7%,0,2.5µM*,?,6%
O=C(c1ccccc1)N1CCN(C(=O)c2ccc(OC(F)(F)F)cc2)CC1,4%[57.1 µM],2%[57.1 µM],5,1%,-12%,2%
N#CCc1ccc(NC(=O)CSc2nnc(C3CC3)n2C2CC2)cc1,2%,15%,nt,nt,nt,nt
CCCn1cnc2cc(NC(=O)c3ccco3)ccc21,6%,25%,-1,?,?,-3%
COC(=O)[C@@]1(Cc2ccccc2)C=C[C@@H](C)N1C(=O)c1ccccc1,nt,nt,-1,-14%,9%,nt
CC1=CC(=O)C(C(C)C)=C/C1=N/OS(=O)(=O)c1ccccc1,-9%,?,-73*,2.8µM*,2µM*,2%
SMILES,TrxR1 substrate,rTrxR1 inhibitor,FBPA coupling cs,RORgamma inh,Gal4-VP16 FLuc,GALK inhibitor
CCC(C)c1ccc(C(C)NC(=S)NC2CCCCC2)cc1 (stereo not drawn),3%[57.1 µM],3%[57.1 µM],3,2.8µM*,2µM*,5%
CSC1=NC(C(Cl)(Cl)Cl)N=C(c2ccc(C)cc2)N1 (stereo not drawn),11%[57.1 µM],19%[57.1 µM],-5,?,-9%,2%
Cc1ccc2cccc(OCCOCCOc3ccccc3Br)c2n1,-4%,-7%,-4,?,-27%,1%
Cc1nc(NNC(=O)c2ccc([N+](=O)[O-])cc2)cc(-c2ccccc2)n1,-9%,-6%,0,2.2µM*,7.9µM*,-1%
COc1cccc(/C=N/NC(=O)c2cnccn2)c1O,-7%,17%,-1,2.2µM*,2.5µM*,0%
COc1ccc(O)c(-c2c(-c3ccc(Cl)cc3)n[nH]c2C)c1,-8%,-6%,-13,?,-18%,-2%
CC(C)C1Oc2ccccc2N(CC(=O)N(Cc2ccccn2)CC2CCCO2)C1=O (stereo not drawn),0%,19%,2,-4%[10 µM],4%,4%
CN1CCN(C(=S)C(=O)Nc2ccc(Br)cc2)CC1,8%[57.1 µM],-1%[57.1 µM],-37*,18%,-16%,-2%
CN(C)NC(=O)c1ccsc1NC(=O)c1ccc(S(=O)(=O)N2CCCC2)cc1,-3%,2%,-1,?,-18%,0%
O=c1c(-c2ccccc2)nc2cnc(N3CCOCC3)nc2n1C[C@H]1CCCO1,nt,nt,2,10%,-13%,nt
O=C(N/N=C/c1cn(Cc2ccccc2)c2ccccc12)c1ccncc1,-15%[57.1 µM],-1%[57.1 µM],-1,2.8µM*,?,3%
O=[N+]([O-])c1ccc(S(=O)(=O)CC(CN2CCOCC2)N2CCOCC2)cc1 (stereo not drawn),-1%,4%,0,?,?,-2%
Cc1ccc(C(=O)Nc2ncc(C)s2)o1,-9%,-2%,2,?,-7%,2%
FC(F)Oc1ccc(NC(=S)NCc2ccccc2)cc1,-4%,1%[57.1 µM],0,13µM*,?,-2%
COc1ccccc1NS(=O)(=O)c1cccc(C(=O)NNC(=O)C(NC(N)=O)C(C)C)c1 (stereo not drawn),-7%,-13%,3,-15%,5%,nt
COc1ccc(Nc2ncc(C(=O)Nc3cccc(OC)c3)c3ccccc23)cc1,-5%,-3%,nt,nt,nt,nt
Cc1ccc(S(=O)(=O)Nc2cc(Cl)c(O)c3ncccc23)cc1,-8%[57.1 µM],?,-12,0.71µM*,1.3µM*,0%
CCOC(=O)C1=C(C)N=c2s/c(=C3\C(=O)Nc4ccccc43)c(=O)n2C1c1ccc2c(c1)OCO2 (stereo not drawn),7%,?,1,28%,-3%[0.365 µM],0%
Cc1oc(-c2ccccc2F)nc1CS(=O)CC(=O)NCc1ccccn1 (stereo not drawn),9%,?,nt,?,4%,-1%
Cc1nc(-c2cccc(NC(=O)Nc3ccccc3C(F)(F)F)c2)no1,-1%[57.1 µM],6%[57.1 µM],nt,nt,nt,nt
COc1ccc(CCNC(=O)CSc2nn3c(=O)c(C)nnc3s2)cc1OC,-5%,11%,0,-1%,2%,3%

# Screening results from PubChem.
